32 targets from the supplement of paper PMC10849652 can be followed below.

The full data set covers some 7,900 targets. This sample favours those with a hit. About 0.6% of all pairs of compound and target were hits. Unmarked numbers belong to inactive results.

Chain of UniProt Q9NX18 (Q9NX18 whole entry, looked up): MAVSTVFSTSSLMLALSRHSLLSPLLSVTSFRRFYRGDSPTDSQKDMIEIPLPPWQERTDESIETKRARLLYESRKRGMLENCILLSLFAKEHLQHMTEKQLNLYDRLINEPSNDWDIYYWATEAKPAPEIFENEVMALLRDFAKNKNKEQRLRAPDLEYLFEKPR
Chain of UniProt Q8TDY2 (Q8TDY2 whole entry, looked up): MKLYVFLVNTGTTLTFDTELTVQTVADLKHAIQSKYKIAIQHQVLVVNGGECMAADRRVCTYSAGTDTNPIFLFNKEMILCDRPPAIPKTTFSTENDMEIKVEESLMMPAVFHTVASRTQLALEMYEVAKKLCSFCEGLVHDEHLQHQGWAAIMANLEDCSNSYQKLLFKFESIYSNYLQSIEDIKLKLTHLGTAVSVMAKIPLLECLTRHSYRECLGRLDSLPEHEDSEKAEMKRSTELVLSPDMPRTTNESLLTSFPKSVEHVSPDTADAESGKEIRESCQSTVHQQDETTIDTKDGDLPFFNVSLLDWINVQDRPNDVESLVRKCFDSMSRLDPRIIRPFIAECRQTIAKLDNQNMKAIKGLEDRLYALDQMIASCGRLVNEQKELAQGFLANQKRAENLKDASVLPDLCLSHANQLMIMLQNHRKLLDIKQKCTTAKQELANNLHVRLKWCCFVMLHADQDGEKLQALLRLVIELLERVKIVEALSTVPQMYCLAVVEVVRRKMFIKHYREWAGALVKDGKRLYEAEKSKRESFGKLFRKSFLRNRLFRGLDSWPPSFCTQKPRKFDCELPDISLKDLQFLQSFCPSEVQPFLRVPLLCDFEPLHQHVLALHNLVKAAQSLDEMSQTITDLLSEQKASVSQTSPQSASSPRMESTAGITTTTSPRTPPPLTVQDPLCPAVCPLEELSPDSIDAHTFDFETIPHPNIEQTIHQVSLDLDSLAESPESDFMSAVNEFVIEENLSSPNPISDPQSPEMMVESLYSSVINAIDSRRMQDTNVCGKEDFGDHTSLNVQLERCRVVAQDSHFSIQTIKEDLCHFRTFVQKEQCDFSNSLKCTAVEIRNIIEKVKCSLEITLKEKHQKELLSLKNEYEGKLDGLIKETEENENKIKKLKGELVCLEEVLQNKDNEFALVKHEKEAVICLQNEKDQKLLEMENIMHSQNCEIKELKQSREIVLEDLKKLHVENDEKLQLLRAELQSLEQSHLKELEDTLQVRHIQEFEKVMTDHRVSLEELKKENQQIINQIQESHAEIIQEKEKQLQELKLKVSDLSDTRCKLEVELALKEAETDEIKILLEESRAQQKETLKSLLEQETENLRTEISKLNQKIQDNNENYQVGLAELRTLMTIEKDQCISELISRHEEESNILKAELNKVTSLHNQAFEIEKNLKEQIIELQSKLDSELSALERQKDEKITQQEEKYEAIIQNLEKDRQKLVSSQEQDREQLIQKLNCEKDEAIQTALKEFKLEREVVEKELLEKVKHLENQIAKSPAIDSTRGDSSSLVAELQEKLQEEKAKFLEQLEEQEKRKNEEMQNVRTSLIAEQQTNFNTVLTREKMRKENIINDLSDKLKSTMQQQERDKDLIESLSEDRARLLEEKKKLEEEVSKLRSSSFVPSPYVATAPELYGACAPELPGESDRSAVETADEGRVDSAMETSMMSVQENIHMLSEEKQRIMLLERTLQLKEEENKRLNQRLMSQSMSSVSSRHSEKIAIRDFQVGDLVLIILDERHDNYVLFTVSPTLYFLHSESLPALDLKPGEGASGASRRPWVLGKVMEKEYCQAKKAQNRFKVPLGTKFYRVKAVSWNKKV
Chain of UniProt Q9NQG5 (Q9NQG5 whole entry, looked up): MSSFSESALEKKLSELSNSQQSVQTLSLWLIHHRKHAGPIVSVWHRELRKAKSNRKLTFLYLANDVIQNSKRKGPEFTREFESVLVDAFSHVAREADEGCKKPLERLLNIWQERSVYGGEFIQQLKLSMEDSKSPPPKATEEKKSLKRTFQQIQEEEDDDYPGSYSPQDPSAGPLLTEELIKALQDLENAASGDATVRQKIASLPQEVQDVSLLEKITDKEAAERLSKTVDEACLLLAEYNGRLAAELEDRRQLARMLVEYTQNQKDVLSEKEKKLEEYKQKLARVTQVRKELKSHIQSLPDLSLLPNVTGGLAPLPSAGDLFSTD
Chain of UniProt O75792 (O75792 whole entry, looked up): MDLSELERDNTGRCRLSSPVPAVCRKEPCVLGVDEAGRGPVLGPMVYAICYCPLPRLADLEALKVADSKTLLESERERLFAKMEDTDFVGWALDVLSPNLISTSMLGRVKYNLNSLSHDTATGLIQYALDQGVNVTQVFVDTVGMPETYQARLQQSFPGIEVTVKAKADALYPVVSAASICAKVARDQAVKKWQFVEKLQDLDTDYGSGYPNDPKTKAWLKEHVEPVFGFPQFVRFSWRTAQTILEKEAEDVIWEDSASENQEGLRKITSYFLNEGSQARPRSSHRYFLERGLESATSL
Chain of UniProt Q9GZR1 (Q9GZR1 whole entry, looked up): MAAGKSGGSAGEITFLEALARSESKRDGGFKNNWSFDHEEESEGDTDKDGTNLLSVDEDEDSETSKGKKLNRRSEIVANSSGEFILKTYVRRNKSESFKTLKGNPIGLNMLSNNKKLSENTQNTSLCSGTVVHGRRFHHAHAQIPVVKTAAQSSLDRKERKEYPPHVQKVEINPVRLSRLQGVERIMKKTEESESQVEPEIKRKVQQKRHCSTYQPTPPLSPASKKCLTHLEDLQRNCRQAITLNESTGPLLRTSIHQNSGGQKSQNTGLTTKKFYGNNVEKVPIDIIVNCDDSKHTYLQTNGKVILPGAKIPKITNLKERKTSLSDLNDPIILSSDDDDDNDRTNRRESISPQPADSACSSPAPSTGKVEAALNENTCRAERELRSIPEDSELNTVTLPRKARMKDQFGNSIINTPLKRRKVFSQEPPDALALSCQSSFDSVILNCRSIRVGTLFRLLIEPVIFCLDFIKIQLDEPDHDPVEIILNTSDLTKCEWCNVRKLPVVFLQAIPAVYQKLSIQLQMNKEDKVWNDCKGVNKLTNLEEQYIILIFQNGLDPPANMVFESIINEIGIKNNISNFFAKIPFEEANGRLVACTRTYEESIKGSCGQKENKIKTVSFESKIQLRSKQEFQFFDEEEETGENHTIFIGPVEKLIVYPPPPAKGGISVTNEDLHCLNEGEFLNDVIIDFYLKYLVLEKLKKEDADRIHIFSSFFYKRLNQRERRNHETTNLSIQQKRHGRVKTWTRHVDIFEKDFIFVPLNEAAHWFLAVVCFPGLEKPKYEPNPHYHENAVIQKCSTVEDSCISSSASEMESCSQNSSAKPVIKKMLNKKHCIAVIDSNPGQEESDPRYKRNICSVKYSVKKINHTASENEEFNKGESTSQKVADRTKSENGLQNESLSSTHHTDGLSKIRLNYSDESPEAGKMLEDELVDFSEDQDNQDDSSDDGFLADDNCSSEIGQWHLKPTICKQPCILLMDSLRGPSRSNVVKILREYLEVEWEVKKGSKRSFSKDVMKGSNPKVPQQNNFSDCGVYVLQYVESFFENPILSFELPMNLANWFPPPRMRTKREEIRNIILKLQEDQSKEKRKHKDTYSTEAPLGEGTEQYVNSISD
Chain of UniProt Q8NBX0 (Q8NBX0 whole entry, looked up): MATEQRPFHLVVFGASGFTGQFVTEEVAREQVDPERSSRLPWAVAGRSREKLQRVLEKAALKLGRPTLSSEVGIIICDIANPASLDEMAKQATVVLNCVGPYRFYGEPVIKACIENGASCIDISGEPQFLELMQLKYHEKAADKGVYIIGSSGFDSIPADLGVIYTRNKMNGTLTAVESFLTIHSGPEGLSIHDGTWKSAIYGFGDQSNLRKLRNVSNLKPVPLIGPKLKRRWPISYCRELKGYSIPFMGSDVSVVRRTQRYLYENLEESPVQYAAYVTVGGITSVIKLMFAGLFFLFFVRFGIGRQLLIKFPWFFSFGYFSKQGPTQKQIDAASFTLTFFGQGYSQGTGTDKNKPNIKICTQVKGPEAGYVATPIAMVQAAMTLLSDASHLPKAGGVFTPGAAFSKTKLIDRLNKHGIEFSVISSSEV
Chain of UniProt Q9Y6Y8 (Q9Y6Y8 whole entry, looked up): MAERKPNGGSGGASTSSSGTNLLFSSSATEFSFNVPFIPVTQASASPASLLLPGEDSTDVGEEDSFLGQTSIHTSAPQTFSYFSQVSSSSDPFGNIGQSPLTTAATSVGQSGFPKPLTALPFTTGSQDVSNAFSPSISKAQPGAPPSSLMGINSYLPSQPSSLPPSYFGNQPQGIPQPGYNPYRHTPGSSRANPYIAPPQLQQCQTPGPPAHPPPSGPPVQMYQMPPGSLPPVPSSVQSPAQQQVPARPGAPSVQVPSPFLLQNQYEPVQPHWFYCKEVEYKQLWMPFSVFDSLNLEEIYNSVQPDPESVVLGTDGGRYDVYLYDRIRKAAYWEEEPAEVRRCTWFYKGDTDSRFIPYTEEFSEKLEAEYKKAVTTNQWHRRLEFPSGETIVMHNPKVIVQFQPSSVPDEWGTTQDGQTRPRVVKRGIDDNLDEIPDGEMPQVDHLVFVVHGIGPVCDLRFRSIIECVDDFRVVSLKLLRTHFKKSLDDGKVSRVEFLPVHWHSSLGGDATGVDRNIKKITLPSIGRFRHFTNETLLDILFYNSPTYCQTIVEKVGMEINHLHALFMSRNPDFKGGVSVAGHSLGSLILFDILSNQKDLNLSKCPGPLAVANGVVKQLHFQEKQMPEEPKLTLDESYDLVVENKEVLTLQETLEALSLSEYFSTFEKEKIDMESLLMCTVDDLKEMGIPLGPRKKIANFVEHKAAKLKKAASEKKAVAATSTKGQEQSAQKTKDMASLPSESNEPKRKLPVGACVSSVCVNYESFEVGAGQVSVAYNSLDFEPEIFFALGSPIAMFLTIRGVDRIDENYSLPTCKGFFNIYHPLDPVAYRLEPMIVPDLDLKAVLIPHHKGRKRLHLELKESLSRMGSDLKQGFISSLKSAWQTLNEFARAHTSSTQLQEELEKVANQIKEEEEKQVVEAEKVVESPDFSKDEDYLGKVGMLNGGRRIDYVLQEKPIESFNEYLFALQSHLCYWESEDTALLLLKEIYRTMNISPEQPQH

Compound in the first experiment: Cc1cc(Nc2cc(N3CCN(C)CC3)nc(Sc3ccc(NC(=O)C4CC4)cc3)n2)n[nH]1 [tozasertib]
The experiment is described as follows: log2 fold change, soluble protein after heating vs DMSO (PISA); higher = thermal stabilisation; K562 cells, 10 uM, 30 min; active = over 0.2 and 3.5 SD of the protein, either way, in both replicates (recomputed). The essentials: (§1)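 K562 cells (2×10^6 cells/mL) were treated with 10 μM compound for 30 min, and aliquots were heated for 3 min over 48°C-58°C. Pooled aliquots were extracted in PBS with 0.5% NP-40 at 4°C, and the supernatant after 21,000xg for 90 min was measured by TMTpro 16plex LC-MS/MS with channel sums equalised. Reported thermal stability, relative to control samples and from duplicates, is a log2 fold change.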
Take SIDT2 isoform 2 (UniProt Q8NBJ9): the log2 fold change is 0.004.

As for ROR2 (UniProt Q01974), the log2 fold change was -0.025.

RAP1GDS1 isoform 5 (UniProt P52306): the log2 fold change was 0.079.

SKP1 (UniProt P63208): the log2 fold change is 0.001.

Consider REL (UniProt Q04864), for which the log2 fold change is 0.026.

With SERINC3 (UniProt Q13530), the log2 fold change was 0.046.

For the target RPS9 (UniProt P46781), the log2 fold change is 0.055.

Turning to RB1CC1 (UniProt Q8TDY2), the log2 fold change is -0.013.

SAFB2 (UniProt Q14151): the log2 fold change is -0.027.

As to RAB3IL1 (UniProt Q8TBN0), the log2 fold change was 0.

Regarding RPS6KA1 isoform 2 (UniProt Q15418), the log2 fold change is 0.002.

Regarding RPRD1B (UniProt Q9NQG5), the log2 fold change was 0.023.

As for RPS3 (UniProt P23396), the log2 fold change is 0.022.

With SEC24A (UniProt O95486), the log2 fold change was 0.018.

Consider SCCPDH (UniProt Q8NBX0), for which the log2 fold change was -0.018.

Turning to RPS27A (UniProt P62979), the log2 fold change is 0.013.

As for ROCK2 (UniProt O75116), the log2 fold change was -0.035.

Take SACM1L (UniProt Q9NTJ5): the log2 fold change was 0.058.

On to RPA1 (UniProt P27694), for which the log2 fold change is 0.015.

On to RNASEH2A (UniProt O75792), for which the log2 fold change was -0.028.

With RGS10 (UniProt O43665), the log2 fold change is 0.053.

For SDHAF2 (UniProt Q9NX18), the log2 fold change is 0.002.

Regarding SEPTIN5 (UniProt Q99719), the log2 fold change is -0.008.

With SAMD4B (UniProt Q5PRF9), the log2 fold change was -0.154.

As for SCD (UniProt O00767), the log2 fold change is -0.07.

Take SEC23IP (UniProt Q9Y6Y8): the log2 fold change was -0.002.

Regarding SLC18B1 (UniProt Q6NT16), the log2 fold change is -0.097.

For SAAL1 (UniProt Q96ER3), the log2 fold change is -0.044.

In the case of SENP6 (UniProt Q9GZR1), the log2 fold change is 0.02.

Consider RPS12 (UniProt P25398), for which the log2 fold change was -0.003.

Regarding RANBP2 (UniProt P49792), the log2 fold change was 0.013.

In the case of RETREG3 (UniProt Q86VR2), the log2 fold change was 0.006.

Compound in the next experiment: Cc1cc(SCc2sc(-c3ccc(C(F)(F)F)cc3)nc2C)ccc1OCC(=O)O
Described as above. The procedure, abridged: as §1
Regarding SIDT2 isoform 2 (UniProt Q8NBJ9), the log2 fold change was -0.186.

For the target ROR2 (UniProt Q01974), the log2 fold change is 0.097.

As to RAP1GDS1 isoform 5 (UniProt P52306), the log2 fold change was 0.036.

For SKP1 (UniProt P63208), the log2 fold change was 0.038.

On to REL (UniProt Q04864), for which the log2 fold change is 0.028.

On to SERINC3 (UniProt Q13530), for which the log2 fold change was 0.096.

RPS9 (UniProt P46781): the log2 fold change was 0.024.

Turning to RB1CC1 (UniProt Q8TDY2), the log2 fold change is 0.011.

On to SAFB2 (UniProt Q14151), for which the log2 fold change was 0.006.

As for RAB3IL1 (UniProt Q8TBN0), the log2 fold change is -0.009.

In the case of RPS6KA1 isoform 2 (UniProt Q15418), the log2 fold change is 0.066.

In the case of RPRD1B (UniProt Q9NQG5), the log2 fold change is 0.062.

Consider RPS3 (UniProt P23396), for which the log2 fold change was 0.045.

Take SEC24A (UniProt O95486): the log2 fold change is 0.084.

For the target SCCPDH (UniProt Q8NBX0), the log2 fold change was 0.124.

For RPS27A (UniProt P62979), the log2 fold change was 0.

For ROCK2 (UniProt O75116), the log2 fold change is 0.004.

SACM1L (UniProt Q9NTJ5): the log2 fold change is 0.005.

Regarding RPA1 (UniProt P27694), the log2 fold change is 0.022.

As to RNASEH2A (UniProt O75792), the log2 fold change is 0.029.

As to RGS10 (UniProt O43665), the log2 fold change is 0.024.

For the target SDHAF2 (UniProt Q9NX18), the log2 fold change is -0.125.

On to SEPTIN5 (UniProt Q99719), for which the log2 fold change was -0.017.

On to SAMD4B (UniProt Q5PRF9), for which the log2 fold change is 0.029.

For the target SCD (UniProt O00767), the log2 fold change is -0.119.

For the target SEC23IP (UniProt Q9Y6Y8), the log2 fold change was 0.074.

For SLC18B1 (UniProt Q6NT16), the log2 fold change was -0.07.

For SAAL1 (UniProt Q96ER3), the log2 fold change is 0.019.

Regarding SENP6 (UniProt Q9GZR1), the log2 fold change is -0.046.

RPS12 (UniProt P25398): the log2 fold change is -0.011.

In the case of RANBP2 (UniProt P49792), the log2 fold change was -0.003.

For RETREG3 (UniProt Q86VR2), the log2 fold change was 0.033.

Compound in the next experiment: Cc1ccc(-n2nc(C(C)(C)C)cc2NC(=O)Nc2ccc(OCCN3CCOCC3)c3ccccc23)cc1 [doramapimod]
The description is as above. The essentials:
as §1
In the case of SIDT2 isoform 2 (UniProt Q8NBJ9), the log2 fold change was 0.254.

As for ROR2 (UniProt Q01974), the log2 fold change is -0.04.

RAP1GDS1 isoform 5 (UniProt P52306): the log2 fold change is -0.014.

As to SKP1 (UniProt P63208), the log2 fold change was -0.096.

On to REL (UniProt Q04864), for which the log2 fold change is -0.003.

For the target SERINC3 (UniProt Q13530), the log2 fold change was -0.051.

Regarding RPS9 (UniProt P46781), the log2 fold change was 0.174.

As to RB1CC1 (UniProt Q8TDY2), the log2 fold change was 0.037.

On to SAFB2 (UniProt Q14151), for which the log2 fold change was 0.089.

As for RAB3IL1 (UniProt Q8TBN0), the log2 fold change is -0.021.

For RPS6KA1 isoform 2 (UniProt Q15418), the log2 fold change is -0.026.

In the case of RPRD1B (UniProt Q9NQG5), the log2 fold change is -0.044.

With RPS3 (UniProt P23396), the log2 fold change is 0.077.

For the target SEC24A (UniProt O95486), the log2 fold change is -0.029.

For the target SCCPDH (UniProt Q8NBX0), the log2 fold change was 0.007.

On to RPS27A (UniProt P62979), for which the log2 fold change was -0.049.

In the case of ROCK2 (UniProt O75116), the log2 fold change was 0.007.

For SACM1L (UniProt Q9NTJ5), the log2 fold change was -0.055.

Regarding RPA1 (UniProt P27694), the log2 fold change was -0.05.

Turning to RNASEH2A (UniProt O75792), the log2 fold change was -0.023.

As to RGS10 (UniProt O43665), the log2 fold change is 0.006.

Consider SDHAF2 (UniProt Q9NX18), for which the log2 fold change was -0.051.

Take SEPTIN5 (UniProt Q99719): the log2 fold change is -0.017.

For the target SAMD4B (UniProt Q5PRF9), the log2 fold change was 0.073.

Take SCD (UniProt O00767): the log2 fold change is -0.028.

As to SEC23IP (UniProt Q9Y6Y8), the log2 fold change is 0.043.

Regarding SLC18B1 (UniProt Q6NT16), the log2 fold change is -0.002.

For the target SAAL1 (UniProt Q96ER3), the log2 fold change was -0.006.

Take SENP6 (UniProt Q9GZR1): the log2 fold change was 0.006.

Regarding RPS12 (UniProt P25398), the log2 fold change is 0.012.

For RANBP2 (UniProt P49792), the log2 fold change was 0.043.

RETREG3 (UniProt Q86VR2): the log2 fold change is -0.052.
